According to PubChem BioAssay (EPA / NIEHS):
Several values for one entry are separate records, joined by “and”; a condition that tells them apart may be missing. Identical values can stand only once. Inconclusive results are not listed. Some structures have more than one record in an assay (separate samples or runs), and their calls can disagree. Activity calls are given as the source filed them. The calls were made as follows, unless noted: active = hit-call score of the fitted dose curve at least 0.9, where 1 is the maximum; inconclusive = response in the unintended direction; inactive = score below 0.9.

Assays:
[1] = BSK_3C_VCAM1: BioMAP Diversity Plus: 3C Assay for Vascular cell adhesion molecule 1 (VCAM1) Biomarker Activity (AID 2282999; active = hit-call score of the fitted dose curve at least 0.9, where 1 is the maximum; inactive = score below 0.9); conditions: BioMAP 3C HUVEC, VCAM1 ELISA, cytokine-stimulated; actives raise or lower the signal
Summary of the method: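 Human umbilical vein endothelial cells were dosed with compound for 24 h, after which cell-surface VCAM-1 was quantified by ELISA. Bidirectional curve fitting used DMSO as negative control and activity baseline.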

[2] = BSK_4H_Eotaxin3: BioMAP Diversity Plus: 4H Assay for Eotaxin 3 Biomarker Activity (AID 2283000; active = hit-call score of the fitted dose curve at least 0.9, where 1 is the maximum; inactive = score below 0.9); conditions: primary human endothelial cells (HUVEC); actives raise or lower the signal
Summary of the method: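 Chemicals were added to human umbilical vein endothelium cultures, and Eotaxin-3 was quantified by ELISA at 24 h. Values were derived by bidirectional fitting with DMSO serving as negative control and activity baseline.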

[3] = biological target: human Peroxisome Proliferator-activated Receptor alpha (PPARa), PPARA (gene 5465) (UniProt Q07869); assay: ATG_PPARa_TRANS: Attagene TRANS-FACTORIAL HepG2 Assay for human Peroxisome Proliferator-activated Receptor alpha (PPARa) (AID 2283001)
Summary of the method: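 Gain-of-signal endpoint: reporter mRNA induction relative to DMSO, detected by fluorescent RT-PCR and capillary electrophoresis. HepG2 cells transiently carried GAL4-UAS-driven reporter units plus NR-Gal4 fusion; exposure lasted 24 h.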

[4] = biological target: human Peroxisome Proliferator-activated Receptor delta (PPARd), PPARD (gene 5467) (UniProt Q03181); assay: ATG_PPARd_TRANS: Attagene TRANS-FACTORIAL HepG2 Assay for human Peroxisome Proliferator-activated Receptor delta (PPARd) (AID 2283002)
Sequence of human Peroxisome Proliferator-activated Receptor delta (PPARd), PPARD (gene 5467) (Q03181 whole entry, looked up, the tested form may be a part): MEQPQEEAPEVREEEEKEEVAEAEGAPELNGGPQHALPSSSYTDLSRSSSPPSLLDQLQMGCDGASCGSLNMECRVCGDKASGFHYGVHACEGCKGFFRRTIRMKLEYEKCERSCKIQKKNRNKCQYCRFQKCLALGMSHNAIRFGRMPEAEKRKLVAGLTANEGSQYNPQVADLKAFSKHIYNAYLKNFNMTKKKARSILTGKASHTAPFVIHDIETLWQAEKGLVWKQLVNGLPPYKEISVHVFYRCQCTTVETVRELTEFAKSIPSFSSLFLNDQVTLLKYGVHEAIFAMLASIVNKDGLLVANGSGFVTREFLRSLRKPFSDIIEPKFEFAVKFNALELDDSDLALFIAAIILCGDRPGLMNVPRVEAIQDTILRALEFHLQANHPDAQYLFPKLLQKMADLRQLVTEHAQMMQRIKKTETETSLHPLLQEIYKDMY
Summary of the method: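 Measured quantity: GAL4-UAS reporter transcript induction in HepG2 after 24 h chemical dosing, with NR-Gal4 chimeras supplied by transient transfection. Detection by RT-PCR and capillary electrophoresis; upward fit against DMSO.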

[5] = biological target: human Retinoic Acid Receptor beta (RARb), RARB (gene 5915) (UniProt P10826); assay: ATG_RARb_TRANS: Attagene TRANS-FACTORIAL HepG2 Assay for human Retinoic Acid Receptor beta (AID 2283004)
Sequence of human Retinoic Acid Receptor beta (RARb), RARB (gene 5915) (P10826 whole entry, looked up): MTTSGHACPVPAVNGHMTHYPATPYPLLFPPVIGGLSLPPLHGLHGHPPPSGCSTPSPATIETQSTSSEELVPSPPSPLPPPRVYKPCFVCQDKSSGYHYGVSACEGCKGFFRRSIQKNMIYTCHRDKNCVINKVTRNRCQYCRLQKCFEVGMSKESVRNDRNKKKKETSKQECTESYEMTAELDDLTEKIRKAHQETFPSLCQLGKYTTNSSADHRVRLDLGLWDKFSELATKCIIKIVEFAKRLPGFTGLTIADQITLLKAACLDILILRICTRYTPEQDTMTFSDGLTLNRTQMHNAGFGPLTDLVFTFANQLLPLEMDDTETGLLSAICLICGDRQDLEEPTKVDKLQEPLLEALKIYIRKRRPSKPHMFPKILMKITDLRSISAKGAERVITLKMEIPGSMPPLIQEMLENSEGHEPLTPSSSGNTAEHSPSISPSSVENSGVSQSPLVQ
Summary of the method: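 Transient transfection of HepG2 with multiple reporter units → chemical dosing, 24 h → total RNA isolation → RT with oligo(dT) → reporter-specific PCR, 6-FAM primer extension, HpaI digest → capillary electrophoresis. Positive direction vs DMSO control.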

[6] = biological target: Retinoic acid receptor alpha (Homo sapiens) (UniProt P10276); assay: ATG_RARa_TRANS: Attagene TRANS-FACTORIAL HepG2 Assay for human Retinoic Acid Receptor alpha (RARa) (AID 2283005)
Sequence of Retinoic acid receptor alpha (Homo sapiens) (P10276 whole entry, looked up, the tested form may be a part): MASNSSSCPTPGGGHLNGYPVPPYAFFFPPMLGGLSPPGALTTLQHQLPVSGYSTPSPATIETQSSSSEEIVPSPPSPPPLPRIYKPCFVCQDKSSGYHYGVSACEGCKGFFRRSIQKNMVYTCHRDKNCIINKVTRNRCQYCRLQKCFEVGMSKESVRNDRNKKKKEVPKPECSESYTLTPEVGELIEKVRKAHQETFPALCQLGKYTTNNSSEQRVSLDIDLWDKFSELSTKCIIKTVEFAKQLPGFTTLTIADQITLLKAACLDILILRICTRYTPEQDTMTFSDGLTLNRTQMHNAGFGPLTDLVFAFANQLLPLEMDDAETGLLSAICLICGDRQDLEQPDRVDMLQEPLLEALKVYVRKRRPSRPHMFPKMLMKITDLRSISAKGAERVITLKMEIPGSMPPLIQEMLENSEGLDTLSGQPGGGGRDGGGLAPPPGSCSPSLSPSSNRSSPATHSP
Summary of the method: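 HepG2 cells transiently transfected with multiple reporter units expressing chimeric RARα-GAL4 fusion, with GAL4-UAS-driven reporters. After 24 h compound exposure, reporter mRNA induction quantified by RT-PCR and capillary electrophoresis with fluorescent labeling; gain-of-signal fitted relative to DMSO control.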

[7] = BSK_3C_Proliferation: Cell Proliferation Assessment in the BioMAP Diversity Plus: 3C Assay (AID 2283006; active = hit-call score of the fitted dose curve at least 0.9, where 1 is the maximum; inactive = score below 0.9;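 as to AC50: potency may reflect either rise or fall in cell number versus DMSO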); conditions: primary human endothelial cells (HUVEC)
Summary of the method: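 Read-out is total protein by SRB absorbance at 560 nm, taken as a proxy for relative cell number. Primary human umbilical vein endothelium cultured below confluence was dosed for 48 h, TCA-fixed and SRB-stained; curves were fitted bidirectionally versus DMSO.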

[8] = biological target: Nuclear receptor subfamily 1 group I member 2 (Homo sapiens) (UniProt O75469); assay: ATG_PXR_TRANS: Attagene TRANS-FACTORIAL HepG2 Assay for human Pregnane X Receptor (PXR) (AID 2283008)
Sequence of Nuclear receptor subfamily 1 group I member 2 (Homo sapiens) (O75469 whole entry, looked up, the tested form may be a part): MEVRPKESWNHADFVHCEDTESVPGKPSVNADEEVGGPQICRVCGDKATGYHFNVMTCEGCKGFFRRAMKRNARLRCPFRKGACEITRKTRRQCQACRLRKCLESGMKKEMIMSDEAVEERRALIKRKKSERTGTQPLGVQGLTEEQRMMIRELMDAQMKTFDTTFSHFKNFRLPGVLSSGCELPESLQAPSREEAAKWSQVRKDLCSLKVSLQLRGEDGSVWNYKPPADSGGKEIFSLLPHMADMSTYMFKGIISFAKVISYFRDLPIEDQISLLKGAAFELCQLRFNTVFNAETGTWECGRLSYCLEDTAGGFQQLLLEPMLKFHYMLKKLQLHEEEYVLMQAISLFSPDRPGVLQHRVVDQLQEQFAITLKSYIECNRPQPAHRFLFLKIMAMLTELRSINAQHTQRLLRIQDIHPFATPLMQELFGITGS
Summary of the method: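 Read-out is fluorescence of labelled reporter cDNA fragments separated by capillary electrophoresis after RT-PCR and HpaI digestion. Source: HepG2 cells carrying PXR-GAL4/UAS reporter constructs, treated 24 h; activity fitted upward relative to DMSO.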

[9] = biological target: human Retinoic Acid Receptor gamma (RARg), RARG (gene 5916) (UniProt P13631); assay: ATG_RARg_TRANS: Attagene TRANS-FACTORIAL HepG2 Assay for human Retinoic Acid Receptor gamma (RARg) (AID 2283009)
Sequence of human Retinoic Acid Receptor gamma (RARg), RARG (gene 5916) (P13631 whole entry, looked up): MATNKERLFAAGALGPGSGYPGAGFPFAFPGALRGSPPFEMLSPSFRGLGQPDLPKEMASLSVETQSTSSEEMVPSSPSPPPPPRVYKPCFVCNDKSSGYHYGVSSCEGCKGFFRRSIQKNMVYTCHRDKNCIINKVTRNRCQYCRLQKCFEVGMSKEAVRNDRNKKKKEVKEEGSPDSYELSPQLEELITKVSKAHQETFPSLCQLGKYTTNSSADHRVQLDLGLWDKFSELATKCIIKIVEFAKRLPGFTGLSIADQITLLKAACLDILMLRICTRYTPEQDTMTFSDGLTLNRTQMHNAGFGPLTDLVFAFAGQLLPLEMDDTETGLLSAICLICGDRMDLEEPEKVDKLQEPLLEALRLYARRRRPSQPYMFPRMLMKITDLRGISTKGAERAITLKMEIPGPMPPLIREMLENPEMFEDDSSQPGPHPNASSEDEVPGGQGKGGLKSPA
Summary of the method: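 Transient transfection of HepG2 with multi-reporter constructs, then 24 h chemical treatment. Total RNA isolated, reverse-transcribed, PCR-amplified, fluorescently labelled and resolved by capillary electrophoresis; activity scored as mRNA induction versus DMSO.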

[10] = biological target: human RAR-related Orphan Receptor beta (RORb), RORB (gene 6096) (UniProt Q92753); assay: ATG_RORb_TRANS: Attagene TRANS-FACTORIAL HepG2 Assay for human RAR-related Orphan Receptor beta (RORb) (AID 2283010)
Sequence of human RAR-related Orphan Receptor beta (RORb), RORB (gene 6096) (Q92753 whole entry, looked up, the tested form may be a part): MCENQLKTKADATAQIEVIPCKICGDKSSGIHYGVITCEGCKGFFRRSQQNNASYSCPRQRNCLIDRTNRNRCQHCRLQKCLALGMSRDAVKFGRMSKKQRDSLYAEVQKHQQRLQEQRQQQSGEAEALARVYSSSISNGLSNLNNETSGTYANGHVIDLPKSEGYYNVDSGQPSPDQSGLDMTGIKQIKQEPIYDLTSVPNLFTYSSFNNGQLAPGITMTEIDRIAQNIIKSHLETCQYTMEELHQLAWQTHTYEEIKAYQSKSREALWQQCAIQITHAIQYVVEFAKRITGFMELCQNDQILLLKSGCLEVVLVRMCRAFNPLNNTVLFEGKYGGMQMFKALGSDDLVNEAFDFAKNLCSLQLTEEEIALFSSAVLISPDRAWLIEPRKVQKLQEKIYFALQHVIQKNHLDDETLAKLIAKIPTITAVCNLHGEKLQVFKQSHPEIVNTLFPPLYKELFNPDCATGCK
Summary of the method: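 Readout is reporter-gene mRNA induction, detected as fluorescence after RT-PCR and capillary electrophoresis, fitted for gain of signal against DMSO controls. Transiently transfected HepG2 liver cells carrying GAL4-UAS reporter constructs were treated for 24 hours.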

[11] = biological target: human RAR-related Orphan Receptor gamma (RORg), RORC (gene 6097) (UniProt P51449); assay: ATG_RORg_TRANS: Attagene TRANS-FACTORIAL HepG2 Assay for human RAR-related Orphan Receptor gamma (RORg) (AID 2283011)
Sequence of human RAR-related Orphan Receptor gamma (RORg), RORC (gene 6097) (P51449 whole entry, looked up, the tested form may be a part): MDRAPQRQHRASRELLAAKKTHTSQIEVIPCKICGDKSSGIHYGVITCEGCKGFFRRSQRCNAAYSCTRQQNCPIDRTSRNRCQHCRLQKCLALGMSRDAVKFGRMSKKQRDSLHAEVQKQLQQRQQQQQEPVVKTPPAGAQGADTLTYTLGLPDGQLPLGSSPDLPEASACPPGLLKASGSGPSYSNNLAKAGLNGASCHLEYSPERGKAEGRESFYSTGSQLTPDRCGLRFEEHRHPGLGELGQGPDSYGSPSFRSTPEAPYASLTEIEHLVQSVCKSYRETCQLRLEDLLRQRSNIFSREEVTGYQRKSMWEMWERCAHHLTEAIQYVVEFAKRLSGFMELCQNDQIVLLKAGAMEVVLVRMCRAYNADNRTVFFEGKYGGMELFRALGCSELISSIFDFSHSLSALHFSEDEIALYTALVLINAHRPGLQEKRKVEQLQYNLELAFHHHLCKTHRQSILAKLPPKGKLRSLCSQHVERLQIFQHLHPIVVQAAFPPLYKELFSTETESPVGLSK
Summary of the method: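 First, HepG2 liver cells were transfected with GAL4-UAS-driven reporter constructs and the RORg-Gal4 fusion. Next, they were treated with chemical for 24 h. Finally, reporter mRNA was quantified by RT-PCR and capillary electrophoresis, with upward activity fitted against DMSO.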

[12] = biological target: Retinoic acid receptor RXR-alpha (Homo sapiens) (UniProt P19793); assay: ATG_RXRa_TRANS: Attagene TRANS-FACTORIAL HepG2 Assay for human Retinoid X Receptor alpha (RXRa) (AID 2283012)
Sequence of Retinoic acid receptor RXR-alpha (Homo sapiens) (P19793 whole entry, looked up, the tested form may be a part): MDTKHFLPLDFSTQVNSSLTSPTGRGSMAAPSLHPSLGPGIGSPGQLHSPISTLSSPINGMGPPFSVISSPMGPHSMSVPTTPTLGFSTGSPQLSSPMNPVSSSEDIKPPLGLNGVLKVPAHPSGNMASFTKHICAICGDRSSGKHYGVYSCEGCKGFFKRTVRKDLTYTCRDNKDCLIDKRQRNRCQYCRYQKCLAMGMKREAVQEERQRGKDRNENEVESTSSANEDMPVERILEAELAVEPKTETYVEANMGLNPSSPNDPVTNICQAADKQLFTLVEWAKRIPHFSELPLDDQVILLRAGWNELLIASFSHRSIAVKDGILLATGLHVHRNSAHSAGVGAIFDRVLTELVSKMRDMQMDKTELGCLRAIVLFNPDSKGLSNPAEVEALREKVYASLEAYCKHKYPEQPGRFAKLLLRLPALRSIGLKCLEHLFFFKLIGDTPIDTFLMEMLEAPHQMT
Summary of the method: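 Transient transfection of human HepG2 with multiple GAL4-UAS reporter constructs; 24 h compound exposure; total RNA isolated, reverse-transcribed, PCR-amplified, 6-FAM labelled, HpaI-cut, resolved by capillary electrophoresis. Positive-direction fit versus DMSO.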

[13] = biological target: human Retinoid X Receptor beta (RXRb), RXRB (gene 6257) (UniProt P28702); assay: ATG_RXRb_TRANS: Attagene TRANS-FACTORIAL HepG2 Assay for human Retinoid X Receptor beta (RXRb) (AID 2283013)
Sequence of human Retinoid X Receptor beta (RXRb), RXRB (gene 6257) (P28702 whole entry, looked up, the tested form may be a part): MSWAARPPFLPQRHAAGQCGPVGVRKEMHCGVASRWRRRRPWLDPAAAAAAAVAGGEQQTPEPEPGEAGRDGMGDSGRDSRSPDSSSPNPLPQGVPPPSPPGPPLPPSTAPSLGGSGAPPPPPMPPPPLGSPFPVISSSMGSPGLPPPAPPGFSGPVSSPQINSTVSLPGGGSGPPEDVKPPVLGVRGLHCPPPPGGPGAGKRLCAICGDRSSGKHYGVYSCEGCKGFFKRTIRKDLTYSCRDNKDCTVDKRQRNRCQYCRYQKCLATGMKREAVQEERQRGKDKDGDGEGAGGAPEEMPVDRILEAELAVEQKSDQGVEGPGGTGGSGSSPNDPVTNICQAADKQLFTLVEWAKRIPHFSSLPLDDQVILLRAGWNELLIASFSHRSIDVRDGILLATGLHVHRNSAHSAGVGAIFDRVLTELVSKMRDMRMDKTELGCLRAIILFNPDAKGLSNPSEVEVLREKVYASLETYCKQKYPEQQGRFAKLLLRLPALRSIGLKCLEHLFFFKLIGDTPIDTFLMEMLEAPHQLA
Summary of the method: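 Transfect HepG2 with GAL4-UAS multi-reporter constructs (chimeric NR-Gal4, TRANS format); dose compound 24 h; isolate RNA, RT-PCR, FAM primer extension, HpaI digest; quantify by capillary electrophoresis; positive direction vs DMSO.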

[14] = read-out: E-selectin (Homo sapiens) (UniProt P16581); assay: BSK_3C_Eselectin: BioMAP Diversity Plus: 3C Assay for Eselectin Biomarker Activity (AID 2283015; active = hit-call score of the fitted dose curve at least 0.9, where 1 is the maximum; inactive = score below 0.9); conditions: primary human endothelial cells (HUVEC); actives raise or lower the signal
Summary of the method: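 ELISA read-out of E-selectin on endothelial monolayers after 24 h chemical treatment. Human umbilical vein primary cells served as the system, with DMSO defining baseline activity for bidirectional fitting.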

[15] = read-out: Interleukin-1 alpha (IL1a), IL1A (gene 3552); assay: BSK_BE3C_IL1a: BioMAP Diversity Plus: BE3C Assay for Interleukin-1 alpha (IL1a) Biomarker Activity (AID 2283016; active = hit-call score of the fitted dose curve at least 0.9, where 1 is the maximum; inactive = score below 0.9); conditions: primary human bronchial epithelial cells; actives raise or lower the signal
Summary of the method: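 BE3C primary human bronchial epithelium; cpd 24 h; IL-1a by ELISA; bidirectional fit vs DMSO; parallel SRB (0.1% SRB, 10% TCA fix, 560 nm) for cytotoxicity.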

[16] = read-out: Monocyte Chemoattractant Protein-1 (MCP1), CCL2 (gene 6347); assay: BSK_3C_MCP1: BioMAP Diversity Plus: 3C Assay for Monocyte Chemoattractant Protein-1 (MCP1) Biomarker Activity (AID 2283017; active = hit-call score of the fitted dose curve at least 0.9, where 1 is the maximum; inactive = score below 0.9); conditions: primary human endothelial cells (HUVEC); actives raise or lower the signal
Summary of the method: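 ELISA read-out of MCP-1 from human umbilical vein endothelial cell cultures harvested 24 h post-dosing. Gain or loss of signal was fitted relative to DMSO.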

[17] = read-out: Monocyte Chemoattractant Protein-1 (MCP1), CCL2 (gene 6347); assay: BSK_4H_MCP1: BioMAP Diversity Plus: 4H Assay for Monocyte Chemoattractant Protein-1 (MCP1) Biomarker Activity (AID 2283018; active = hit-call score of the fitted dose curve at least 0.9, where 1 is the maximum; inactive = score below 0.9); conditions: primary human endothelial cells (HUVEC); actives raise or lower the signal
Summary of the method: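 ELISA read-out of MCP-1 from human vascular endothelial primary cells taken at 24 hours after compound exposure. Activity was fitted in both directions relative to DMSO, which served as negative control.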

[18] = read-out: Human Leukocyte Antigen - DR isotype (HLADR), HLA-DRA (gene 3122); assay: BSK_3C_HLADR: BioMAP Diversity Plus: 3C Assay for Human Leukocyte Antigen - DR isotype (HLADR) Biomarker Activity (AID 2283019; active = hit-call score of the fitted dose curve at least 0.9, where 1 is the maximum; inactive = score below 0.9); conditions: primary human endothelial cells (HUVEC); actives raise or lower the signal
Summary of the method: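 ELISA readout of surface HLA-DR on human umbilical vein endothelium, taken 24 h after chemical treatment. Gain- and loss-of-signal were both fitted relative to DMSO.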

[19] = read-out: Intercellular Adhesion Molecule 1 (ICAM1), ICAM1 (gene 3383); assay: BSK_3C_ICAM1: BioMAP Diversity Plus: 3C Assay for Intercellular Adhesion Molecule 1 (ICAM1) Biomarker Activity (AID 2283003; active = hit-call score of the fitted dose curve at least 0.9, where 1 is the maximum; inactive = score below 0.9); conditions: primary human endothelial cells (HUVEC); actives raise or lower the signal
Summary of the method: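 ICAM-1 levels measured by ELISA after HUVEC cultures in the 3C system had been dosed for 24 h. Gain or loss of signal relative to DMSO was fitted in both directions.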

[20] = biological target: Peroxisome proliferator-activated receptor gamma (Homo sapiens) (UniProt P37231); assay: ATG_PPARg_TRANS: Attagene TRANS-FACTORIAL HepG2 Assay for human Peroxisome Proliferator-activated Receptor-gamma (PPARg) (AID 2283007)
Summary of the method: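 After 24 h of chemical exposure, transfected HepG2 cells carrying PPARγ-Gal4 chimera reporter constructs are lysed for RNA. Reporter transcripts are measured by RT-PCR and capillary electrophoresis with fluorescent labelling, and gain of signal is fitted versus DMSO.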

Measured: AC50

Sequence of E-selectin (Homo sapiens) (P16581 whole entry, looked up): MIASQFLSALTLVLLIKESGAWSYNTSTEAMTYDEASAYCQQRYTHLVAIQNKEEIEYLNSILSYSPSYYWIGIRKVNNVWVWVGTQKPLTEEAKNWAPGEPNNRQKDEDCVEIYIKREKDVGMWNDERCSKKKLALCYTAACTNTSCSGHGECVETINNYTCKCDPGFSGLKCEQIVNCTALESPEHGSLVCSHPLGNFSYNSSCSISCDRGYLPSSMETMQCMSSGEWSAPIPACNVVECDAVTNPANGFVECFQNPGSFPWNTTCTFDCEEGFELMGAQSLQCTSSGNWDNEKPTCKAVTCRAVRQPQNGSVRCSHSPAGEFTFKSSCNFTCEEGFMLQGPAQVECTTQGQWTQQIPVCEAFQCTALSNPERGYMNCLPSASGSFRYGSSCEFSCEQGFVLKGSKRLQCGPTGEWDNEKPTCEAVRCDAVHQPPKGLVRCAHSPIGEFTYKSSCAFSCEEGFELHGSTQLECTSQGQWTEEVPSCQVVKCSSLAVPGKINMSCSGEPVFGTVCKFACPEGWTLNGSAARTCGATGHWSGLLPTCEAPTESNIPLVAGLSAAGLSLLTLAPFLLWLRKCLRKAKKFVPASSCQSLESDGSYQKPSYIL

CC(C)C1(C)N=C(c2nc3ccccc3cc2C(=O)O)NC1=O (stereo not given)
not listed: [19] | [20]
inactive: all other assays above

CC1=C(C(=O)Nc2ccccc2)SCCO1
active: [18] 10.6 µM
not listed: [6] | [11] | [12] | [19]
inactive: all other assays above

CCCCNC(=O)OCC#CI
inactive: [3] | [4] | [6] | [20] | [8] | [9] | [10] | [11] | [12] | [13]
active: [1] 16.2 µM and 20.8 µM | [2] 17.3 µM and 15.1 µM | [7] 6.12 µM and 7.64 µM | [20] 26.7 µM | [14] 31.6 µM and 31.8 µM | [15] 33.7 µM and 29.6 µM | [16] 24.9 µM and 19.2 µM | [17] 26 µM and 14.8 µM | [18] 8.66 µM and 11 µM

O=C(Nc1ccccc1)Nc1ccnc(Cl)c1
active: [20] 50 µM | [16] 9.83 µM | [17] 20 µM | [18] 20 µM
not listed: [6] | [9] | [10] | [19]
inactive: all other assays above

COC(=O)N(OC)c1ccccc1COc1ccn(-c2ccc(Cl)cc2)n1
active: [2] 18.3 µM | [7] 2.34 µM | [14] 5.33 µM | [16] 19 µM | [17] 7.63 µM | [18] 7.6 µM
not listed: [19] | [20]
inactive: all other assays above
